In PubChem BioAssay (NCI):
About 83,000 compounds went through this panel and 20% of them were active in at least one assay; those are over-represented in the sample as a whole.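 The endpoint reported here, percent growth, reads 100 for growth as untreated, 0 for no net growth and -100 for all cells dead.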 Values without a mark were called inactive. Active and inactive are the calls of the source. Rule for the calls: active = growth percent below 10; inactive = the rest.

Tested on: MCF7 breast
Experiment: NCI-60 one-dose screen, 48 h (100 = growth as untreated, 0 = no growth, -100 = all killed)
Conditions: 10 µM unless noted

SMILES | growth
COc1cc(Br)c(OC)cc1Br | 63.1%
O=C(Nc1ccc(I)cc1)c1cc([N+](=O)[O-])ccc1O | 18.9%
COC(=O)CCCCCCN=Cc1c(O)c(O)c(C(C)C)c2cc(C)c(-c3c(C)cc4c(C(C)C)c(O)c(O)c(C=NCCCCCCC(=O)OC)c4c3O)c(O)c12 | 7.98% (active)
C=CCn1c(C)nc2ccc(Nc3nc(Nc4ccc(F)cc4)nc4ccccc34)cc21 | 26.1%
Clc1ccc2c(c1)NC1(CCSc3ccccc31)n1nccc1-2 (stereo not drawn) | 102%
c1cc(-c2ccc3c(c2)OCO3)n2nccc2n1 | 89.9%
COc1ccc(-c2nnc(COc3ccc(NS(=O)(=O)c4ccc(OC)cc4)cc3F)o2)cc1 | 69.5%
CCNC(=O)CCCCC(=O)c1c(C)[nH]c(/C=C2\N=C(c3ccc[nH]3)C=C2OC)c1C | -17.4% (active)
CC[C@H](C)[C@H]1NC(=O)[C@@H](N[C@](C)(O)[C@@H](N)CC(C)C)[C@@H](C)OC(=O)[C@H](Cc2ccc(OC)cc2)N(C)C(=O)[C@@H]2CCCN2C(=O)[C@H](CC(C)C)NC(=O)[C@@H](C)C(=O)[C@H](C(C)C)OC(=O)C[C@@H]1O | 2.76% (active)
O=C(CNC(=O)c1cccc2ccccc12)Nc1ccccc1Oc1ccccc1 | 11.3%
Clc1nc(-c2cccnc2)nc2sc3c(c12)CCCCCC3 | 92.7%
O=C(C[N+](=O)[O-])c1ccc(Cl)cc1 | 100%
COc1cc2nc(Cl)nc(NCCO)c2cc1OC | 100%
